Assay results: ChEMBL document CHEMBL3988442, “University of Dundee, Small-Polar-MMV Screening Library” (2021)

Tests used:
[1] = target: T1, Aspartate--tRNA(Asp/Asn) ligase (Mycobacterium tuberculosis (strain ATCC 25618 / H37Rv)) (UniProt P9WFW3); test: Assay for Asp RNA synthetase-1 from Mycobacterium tuberculosis; format: functional; parameters: scale not given: direction of the effect not stated beside the values; conditions: 30 µM; further: in the data most compounds retested in dose-response had high values
T1 sequence (whole entry): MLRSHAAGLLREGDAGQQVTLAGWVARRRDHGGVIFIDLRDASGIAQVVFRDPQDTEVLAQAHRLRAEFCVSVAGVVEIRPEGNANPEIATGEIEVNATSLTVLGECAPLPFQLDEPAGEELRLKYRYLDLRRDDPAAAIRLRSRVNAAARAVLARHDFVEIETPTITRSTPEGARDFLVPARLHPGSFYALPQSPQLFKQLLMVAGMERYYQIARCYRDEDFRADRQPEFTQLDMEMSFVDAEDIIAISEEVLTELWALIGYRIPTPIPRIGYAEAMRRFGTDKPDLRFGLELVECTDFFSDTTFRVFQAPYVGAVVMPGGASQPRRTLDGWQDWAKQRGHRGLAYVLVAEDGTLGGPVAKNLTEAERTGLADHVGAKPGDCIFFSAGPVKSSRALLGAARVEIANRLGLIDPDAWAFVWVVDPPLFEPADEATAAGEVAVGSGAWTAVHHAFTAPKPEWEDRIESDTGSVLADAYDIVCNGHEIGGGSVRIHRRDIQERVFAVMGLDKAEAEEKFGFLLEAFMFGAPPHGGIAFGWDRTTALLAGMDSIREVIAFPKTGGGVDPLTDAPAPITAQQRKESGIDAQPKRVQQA

[2] = target: Shiga toxin 2 (Escherichia coli O157:H7) (UniProt P09385+P09386); test: E. coli 0.157:H7 Shiga Toxin SOP - stx2 screening assay; format: functional; parameters: scale not given: direction of the effect not stated beside the values; conditions: 30 µM

| Compound | Percent Effect [1] [%] | Percent Effect [2] [%] |
| --- | --- | --- |
| CCCc1n[nH]c(C2CN(CCCS(C)(=O)=O)CCO2)n1 (configuration not stated) | -3.39 | -21.5 |
| CC(c1ccccc1)n1c(SCC(=O)O)nnc1-c1ccccc1Cl (configuration not stated) | 1 | 2.71 |
| COCc1nn(C(C)C)c2c1CCN(Cc1ccc(C)s1)C2 | -3.6 | -26.4 |
| CCc1noc(C)c1C(=O)N1CCCC1Cn1cc(C)cn1 (configuration not stated) | 4.02 | 31.4 |
| CCc1nccn1C1CCCN(C(=O)c2cc3nc(C)ccc3o2)C1 (configuration not stated) | -2.42 | 20.3 |
| O=C(NCc1ccc(-n2cncn2)nc1)c1ccoc1 | 3.8 | -9.83 |
| CC(O)CNC(=O)NCc1ccc(N2CCNC(=O)C2)cc1 (configuration not stated) | 2.09 | -86.8 |
| Cc1ccc(CNCC2CCc3nnc(C(C)C)n3C2)s1 (configuration not stated) | -3.31 | -22.4 |
| Cc1ccc(CC(=O)NC(C)C(=O)N2CCS(=O)(=O)CC2)cc1 (configuration not stated) | 0.123 | 1.85 |
| Cc1cnn(CCNCc2nc(-c3ccccc3Cl)no2)c1 | -2.88 | -10.8 |
| CC(C#N)CSc1ccccc1NCC(=O)Nc1ccc(F)cc1 (configuration not stated) | 2.19 | -7.42 |
| Cc1cnn(CC2CN(Cc3cccc(OCC(N)=O)c3)CCO2)c1 (configuration not stated) | -5.07 | 8.76 |
| COCCCNC(=O)CN1CCCC1c1c(C)nn(C)c1Cl (configuration not stated) | -4.32 | -37 |
| COc1ccc(Br)c(C(=O)NCC2CCN(C(=O)c3ccoc3)CC2)c1 | -5.03 | 0.84 |
| OC(CN1CCOCC1)c1ccc(OC(F)(F)F)cc1 (configuration not stated) | -1.62 | 13.6 |
| Cc1cnc(CN(C)C2CCN(Cc3nc4ccccc4n3C)C2)o1 (configuration not stated) | -5.16 | -27.3 |
| CSc1ccc(C(CNC(=O)C2CC2)N2CCc3sccc3C2)cc1 (configuration not stated) | -0.15 | 11.2 |
| Cc1noc(C)c1CN(C)CC1CCCN1c1cccnn1 (configuration not stated) | -1.56 | 14.9 |
| c1ccc(CC2CCN(Cc3ccnc(-c4cccnc4)n3)CC2)cc1 | 0.908 | -6.53 |
| CCc1nc(C2CCCN2CC(=O)Nc2c(C)n[nH]c2C)no1 (configuration not stated) | -2.31 | 2.91 |
| Cc1nc2cc(=O)[nH]n2c(C)c1CC(=O)Nc1ccc2ccccc2n1 | 1.28 | 36.5 |
| Cc1cccc(OCCNC(=O)CN2CCCC2Cn2cccn2)c1 (configuration not stated) | -1.71 | -0.164 |
| CNC(=O)C(NC(=O)c1nccn2ccnc12)c1ccc(F)c(F)c1 (configuration not stated) | 0.0141 | 14.2 |
| Cc1cc(C)n(CC(=O)NC(Cc2ccsc2)c2ccccn2)c(=O)n1 (configuration not stated) | -2.19 | -15.3 |
| COCC1c2c(cnn2CC2CC2)CCN1Cc1nccs1 (configuration not stated) | 0.524 | -52.1 |
| Oc1cc(CCC2CCCCN2)cc(-c2ccncc2)c1 (configuration not stated) | 2.44 | -42.2 |

| Compound | Percent Effect [1] [%] | Percent Effect [2] [%] |
| --- | --- | --- |
| O=C(NCC(O)c1cccs1)c1cccc(Cl)c1 (configuration not stated) | -5.75 | -20.5 |
| Cc1cnn(C2CCCN(C(=O)CCc3nccs3)C2)c1 (configuration not stated) | -2.71 | 20 |
| O=C(Cn1cc(C(=O)O)ccc1=O)Nc1ccc(F)cc1Cl | -8.57 | -28.6 |
| Cn1cc(CN2CC3(CCN(C(=O)c4cscn4)C3)C2)cn1 | -5.56 | -18.3 |
| COc1ccccc1CN1CC[C@H]2C[C@@H](C(=O)N3CCCC3)O[C@H]2C1 | 0.335 | -13.2 |
| COCc1nc2cc(NCc3ccncc3)ccc2o1 | 57.1 | -55.9 |
| Cc1ccc(C2CCCCCN2Cc2cn(C)nc2C)s1 (configuration not stated) | -2.17 | -71.3 |
| Cn1cc(CN2CCc3c(nc(-c4ccccn4)[nH]c3=O)C2)cn1 | -3.63 | -0.78 |
| CC(C)(C)c1nnc(CN2CCn3c(nnc3C3CC3)C2)o1 | 8.8 | -5.14 |
| c1coc(CN2C[C@H](OCC3CCOCC3)[C@H]3COC[C@H]32)c1 | 1.73 | 12.6 |
| Cc1n[nH]c(C2CN(C(=O)c3ccnc(C4CC4)n3)CCO2)n1 (configuration not stated) | 1.3 | 28.6 |
| c1cnc(-c2cnc(N3CCSCC3)nc2C2CCCO2)cn1 (configuration not stated) | 6.48 | 13.6 |
| CN1CCC(C(=O)NCc2nncn2-c2ccccc2)CC1=O (configuration not stated) | -4.57 | 18.1 |
| Cc1noc([C@@]23CCO[C@@H]2CCN(CC2CCOCC2)C3)n1 | 6.14 | -16.8 |
| COc1ccc(C)cc1C(C)NC(=O)NCCCn1cncn1 (configuration not stated) | 2.78 | -12.9 |
| Cn1cc(C2CCCN2CCCc2nc(-c3cccs3)no2)cn1 (configuration not stated) | 0.756 | 6.08 |
| CC(C)CCN1Cc2c(C(=O)O)ncn2-c2ccccc2S1(=O)=O | -0.474 | -10.7 |
| Cc1cnn(CCC(=O)N2C[C@H]3CC[C@@H]2CN(CC(=O)N(C)C)C3)c1 | 4.25 | -21.6 |
| Cn1cc(CN2CC[C@H]3C[C@H](c4nc(C5CC5)cs4)O[C@@H]3C2)cn1 | -0.624 | -28.1 |
| CCC1=N[C@@]2(CC[C@@H]3CN(Cc4ccc(Cl)cc4)C[C@@H]32)C(=O)N1C | 3.65 | 3.45 |
| CS(=O)(=O)NCc1nnc2n1CCN(Cc1cccs1)C2 | -4.17 | 3.79 |
| COc1cccc(N2CCN(Cc3ccc(NC(C)=O)cc3)CC2=O)c1 | -1.75 | -2.21 |
| Cc1ccoc1C(=O)NCC(Cc1ccc(F)cc1)C(N)=O (configuration not stated) | -2.1 | 9.66 |
| Cc1cncc(C(=O)N2Cc3ccccc3C3(CCN(C)CC3)C2)c1 | -2.03 | -1.24 |
| CCC1=N[C@@]2(CC[C@@H]3CN(CC(=O)N(C)C)C[C@@H]32)C(=O)N1CC1CC1 | -4.18 | -27.3 |
